Common to all, as to parameters: scale not given: direction of the effect not stated beside the values
Assay [1] has as its target Protein translocase subunit SecA (Escherichia coli (strain K12)) (UniProt P10408). Put plainly: Assay to Identify E. coli SecA ATPase Inhibitors. The class given is functional. Conditions: 30 µM.
Assay [2] concerns the target T1, Ubiquitin-activating enzyme e1, putative (Leishmania donovani (strain BPK282A1)) (UniProt E9BSI1).
T1 sequence (whole entry): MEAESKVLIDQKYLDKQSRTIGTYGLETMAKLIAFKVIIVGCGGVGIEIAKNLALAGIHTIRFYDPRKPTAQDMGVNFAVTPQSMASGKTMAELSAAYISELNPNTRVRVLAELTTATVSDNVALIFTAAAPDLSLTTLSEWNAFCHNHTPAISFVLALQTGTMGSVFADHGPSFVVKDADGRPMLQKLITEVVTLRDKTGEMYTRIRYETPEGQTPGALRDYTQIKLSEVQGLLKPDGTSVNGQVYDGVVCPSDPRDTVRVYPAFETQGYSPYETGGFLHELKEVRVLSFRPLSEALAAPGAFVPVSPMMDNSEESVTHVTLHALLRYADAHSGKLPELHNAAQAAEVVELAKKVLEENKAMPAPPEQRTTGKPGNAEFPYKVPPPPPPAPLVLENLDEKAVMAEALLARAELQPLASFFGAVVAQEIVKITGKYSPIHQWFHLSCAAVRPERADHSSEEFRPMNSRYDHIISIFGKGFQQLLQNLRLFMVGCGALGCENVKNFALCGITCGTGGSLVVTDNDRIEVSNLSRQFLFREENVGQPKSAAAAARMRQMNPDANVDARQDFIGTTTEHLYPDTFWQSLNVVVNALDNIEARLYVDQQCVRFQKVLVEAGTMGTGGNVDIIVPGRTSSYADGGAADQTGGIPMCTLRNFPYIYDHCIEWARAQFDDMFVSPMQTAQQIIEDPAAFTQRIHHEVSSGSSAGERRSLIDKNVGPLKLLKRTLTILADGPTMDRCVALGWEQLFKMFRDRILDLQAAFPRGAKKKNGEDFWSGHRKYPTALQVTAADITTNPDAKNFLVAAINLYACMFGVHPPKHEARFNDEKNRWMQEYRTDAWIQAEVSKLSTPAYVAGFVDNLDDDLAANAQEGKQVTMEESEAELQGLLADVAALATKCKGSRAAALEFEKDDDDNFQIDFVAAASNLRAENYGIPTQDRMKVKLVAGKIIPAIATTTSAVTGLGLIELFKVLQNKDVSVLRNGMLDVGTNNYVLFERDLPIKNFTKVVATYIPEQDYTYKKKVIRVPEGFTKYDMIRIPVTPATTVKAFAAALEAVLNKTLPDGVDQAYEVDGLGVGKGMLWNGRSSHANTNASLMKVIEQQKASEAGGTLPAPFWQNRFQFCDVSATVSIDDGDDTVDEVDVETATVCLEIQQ
Put plainly: Leishmania donovani Ubiquitin Activating Enzyme (LdE1). The class given is functional. The conditions noted are these: 30 µM.

The target in assay [3] is AMP-activated protein kinase, AMPK (Homo sapiens) (UniProt P54646+O43741+P54619+Q9UGJ0+Q9Y478+Q13131+Q9UGI9). Put plainly: AMP-dependent Kinase enzyme assay. An in vitro enzyme assay that detects ADP turnover that is directly proportional to AMPK activity. This uses naive AMPK that is activated during the assay with MK-8722. The class given is functional. The conditions noted are these: 30 µM.

Assay [4] concerns the target Sialic acid-binding Ig-like lectin 9 (Homo sapiens) (UniProt Q9Y336). Put plainly: Hs-Siglec9 ALPHAscreen SOP 20170721. Conditions: 10 µM.
In the next assay the test system is Trypanosoma cruzi. Put plainly: Trypanosoma cruzi phosphomannomutase and mannose-1-phosphate guanylyltransferase assay. The class given is functional. Conditions: 10 µM.
Assay [5] has as its target T2, Arginase-2, mitochondrial (Homo sapiens) (UniProt P78540).
T2 sequence (whole entry): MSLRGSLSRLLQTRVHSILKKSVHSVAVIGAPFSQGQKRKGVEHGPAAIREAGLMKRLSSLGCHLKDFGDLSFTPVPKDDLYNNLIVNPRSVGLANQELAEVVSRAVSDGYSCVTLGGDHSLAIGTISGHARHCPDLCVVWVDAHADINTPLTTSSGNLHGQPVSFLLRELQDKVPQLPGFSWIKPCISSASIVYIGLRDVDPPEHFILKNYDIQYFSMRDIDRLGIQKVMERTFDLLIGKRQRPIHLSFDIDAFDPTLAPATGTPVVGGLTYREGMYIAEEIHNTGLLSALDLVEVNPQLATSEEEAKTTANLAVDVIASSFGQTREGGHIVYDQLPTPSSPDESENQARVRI
Put plainly: in vitro enzyme assay to detect the production of urea directly proportional to the activity of Arginase II. Note: in the data most compounds retested in dose-response had high values. Conditions: 33.3 µM. It counts as functional.

In assay [6] the target is T3, Proteasome subunit beta (Trypanosoma cruzi) (UniProt O96673).
T3 sequence (whole entry): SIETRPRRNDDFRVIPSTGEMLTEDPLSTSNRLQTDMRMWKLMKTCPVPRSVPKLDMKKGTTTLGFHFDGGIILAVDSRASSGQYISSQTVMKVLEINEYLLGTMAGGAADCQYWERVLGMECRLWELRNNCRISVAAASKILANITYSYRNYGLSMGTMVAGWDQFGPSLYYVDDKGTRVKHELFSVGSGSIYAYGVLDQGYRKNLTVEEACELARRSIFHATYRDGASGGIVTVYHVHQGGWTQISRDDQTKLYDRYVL
Briefly: Trypanosoma cruzi proteasome chymotrypsin-like activity (TcProtChymo) assay. Note: in the data most compounds retested in dose-response had high values. Conditions: 9.37 µM. The class given is functional.

The species named for a further assay is Homo sapiens. Briefly: To identify inhibition of the IFN signalling (Jak-Stat) pathway via expression of an eGFP reporter gene under the control of an IFN-stimulated response element (ISRE) containing MxA promoter. It counts as functional. Conditions: 30 µM.
Assay [7] addresses T4, Tyrosyl-tRNA synthetase, putative (Trypanosoma cruzi (strain CL Brener)) (UniProt Q4DSP6).
T4 sequence (whole entry): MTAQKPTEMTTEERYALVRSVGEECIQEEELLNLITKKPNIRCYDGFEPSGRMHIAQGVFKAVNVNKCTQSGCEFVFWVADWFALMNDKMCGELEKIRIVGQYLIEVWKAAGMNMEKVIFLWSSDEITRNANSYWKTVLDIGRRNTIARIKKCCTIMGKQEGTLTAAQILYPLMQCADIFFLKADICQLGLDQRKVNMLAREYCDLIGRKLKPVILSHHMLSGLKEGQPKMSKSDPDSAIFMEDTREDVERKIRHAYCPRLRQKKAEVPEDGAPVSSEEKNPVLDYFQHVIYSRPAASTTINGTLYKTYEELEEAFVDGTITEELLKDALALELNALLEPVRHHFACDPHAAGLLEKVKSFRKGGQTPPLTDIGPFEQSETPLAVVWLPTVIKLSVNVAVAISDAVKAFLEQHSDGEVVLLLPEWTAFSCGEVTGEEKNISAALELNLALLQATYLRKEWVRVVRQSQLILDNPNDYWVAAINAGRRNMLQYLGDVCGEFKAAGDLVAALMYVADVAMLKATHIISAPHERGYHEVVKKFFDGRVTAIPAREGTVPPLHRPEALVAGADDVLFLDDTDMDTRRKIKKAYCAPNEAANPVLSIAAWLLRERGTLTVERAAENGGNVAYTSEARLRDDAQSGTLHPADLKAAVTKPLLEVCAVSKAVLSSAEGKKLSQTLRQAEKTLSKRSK
Put plainly: Trypanosoma cruzi tyrosyl tRNA synthetase (TcYRS) _High Tyrosine SOP. Note: in the data most compounds retested in dose-response had high values. The conditions noted are these: 30 µM. It counts as functional.

For assay [8], the target named is T4, Tyrosyl-tRNA synthetase, putative (Trypanosoma cruzi (strain CL Brener)). Put plainly: Trypanosoma cruzi tyrosyl tRNA synthetase (TcYRS) SOP. It counts as functional. Conditions: 30 µM.
Assay [9] addresses Chromo domain-containing protein 1 (Saccharomyces cerevisiae (strain ATCC 204508 / S288c) (Baker's yeast)) (UniProt P32657). Briefly: ScCHD-1 Enzyme Inhibition Assay. Note: in the data most compounds retested in dose-response had high values. It counts as functional. The conditions noted are these: 30 µM.

Each structure is given as a SMILES string. For some assays here: Potency and affinity values are given separately.

Sequence of Chromo domain-containing protein 1 (Saccharomyces cerevisiae (strain ATCC 204508 / S288c) (Baker's yeast)) (P32657 whole entry, the tested form may be a part): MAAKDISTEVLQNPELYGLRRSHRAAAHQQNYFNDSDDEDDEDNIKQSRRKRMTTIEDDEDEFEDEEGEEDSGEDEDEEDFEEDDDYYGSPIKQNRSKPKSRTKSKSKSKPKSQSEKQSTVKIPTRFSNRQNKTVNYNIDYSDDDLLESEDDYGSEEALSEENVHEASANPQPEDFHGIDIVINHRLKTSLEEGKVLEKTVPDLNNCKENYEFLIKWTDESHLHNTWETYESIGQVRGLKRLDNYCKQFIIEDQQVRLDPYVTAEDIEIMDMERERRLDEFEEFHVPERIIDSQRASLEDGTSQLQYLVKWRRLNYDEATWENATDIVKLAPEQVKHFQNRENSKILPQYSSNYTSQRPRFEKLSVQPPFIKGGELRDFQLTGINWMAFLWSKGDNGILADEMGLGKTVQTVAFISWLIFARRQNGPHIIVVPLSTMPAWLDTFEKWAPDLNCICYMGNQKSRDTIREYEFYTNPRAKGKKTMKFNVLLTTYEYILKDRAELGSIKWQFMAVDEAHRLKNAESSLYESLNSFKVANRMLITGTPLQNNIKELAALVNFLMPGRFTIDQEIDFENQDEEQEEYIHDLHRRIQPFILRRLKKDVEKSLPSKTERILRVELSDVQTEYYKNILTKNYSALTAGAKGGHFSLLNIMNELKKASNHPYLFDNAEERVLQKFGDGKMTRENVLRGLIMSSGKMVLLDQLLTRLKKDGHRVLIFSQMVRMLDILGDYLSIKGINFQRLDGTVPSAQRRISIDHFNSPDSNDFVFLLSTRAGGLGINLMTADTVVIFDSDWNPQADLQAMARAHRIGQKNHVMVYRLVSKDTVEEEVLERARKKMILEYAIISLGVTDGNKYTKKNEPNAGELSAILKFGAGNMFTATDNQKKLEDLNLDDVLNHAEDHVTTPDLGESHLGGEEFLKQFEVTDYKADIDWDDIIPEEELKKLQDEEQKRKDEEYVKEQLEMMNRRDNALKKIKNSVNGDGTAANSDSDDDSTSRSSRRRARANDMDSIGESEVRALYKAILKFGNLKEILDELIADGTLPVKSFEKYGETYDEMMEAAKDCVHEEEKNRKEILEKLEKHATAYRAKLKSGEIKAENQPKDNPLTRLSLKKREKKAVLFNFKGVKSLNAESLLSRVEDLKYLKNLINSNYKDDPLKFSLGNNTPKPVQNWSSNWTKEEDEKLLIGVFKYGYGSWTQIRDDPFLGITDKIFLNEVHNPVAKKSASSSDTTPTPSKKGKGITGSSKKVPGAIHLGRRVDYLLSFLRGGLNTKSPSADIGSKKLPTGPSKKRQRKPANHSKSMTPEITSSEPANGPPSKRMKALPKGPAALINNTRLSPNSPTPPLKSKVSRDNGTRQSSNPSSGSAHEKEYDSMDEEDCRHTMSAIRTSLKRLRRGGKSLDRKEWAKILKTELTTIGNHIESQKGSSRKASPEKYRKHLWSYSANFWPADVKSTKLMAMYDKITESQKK
Sequence of Protein translocase subunit SecA (Escherichia coli (strain K12)) (P10408 whole entry): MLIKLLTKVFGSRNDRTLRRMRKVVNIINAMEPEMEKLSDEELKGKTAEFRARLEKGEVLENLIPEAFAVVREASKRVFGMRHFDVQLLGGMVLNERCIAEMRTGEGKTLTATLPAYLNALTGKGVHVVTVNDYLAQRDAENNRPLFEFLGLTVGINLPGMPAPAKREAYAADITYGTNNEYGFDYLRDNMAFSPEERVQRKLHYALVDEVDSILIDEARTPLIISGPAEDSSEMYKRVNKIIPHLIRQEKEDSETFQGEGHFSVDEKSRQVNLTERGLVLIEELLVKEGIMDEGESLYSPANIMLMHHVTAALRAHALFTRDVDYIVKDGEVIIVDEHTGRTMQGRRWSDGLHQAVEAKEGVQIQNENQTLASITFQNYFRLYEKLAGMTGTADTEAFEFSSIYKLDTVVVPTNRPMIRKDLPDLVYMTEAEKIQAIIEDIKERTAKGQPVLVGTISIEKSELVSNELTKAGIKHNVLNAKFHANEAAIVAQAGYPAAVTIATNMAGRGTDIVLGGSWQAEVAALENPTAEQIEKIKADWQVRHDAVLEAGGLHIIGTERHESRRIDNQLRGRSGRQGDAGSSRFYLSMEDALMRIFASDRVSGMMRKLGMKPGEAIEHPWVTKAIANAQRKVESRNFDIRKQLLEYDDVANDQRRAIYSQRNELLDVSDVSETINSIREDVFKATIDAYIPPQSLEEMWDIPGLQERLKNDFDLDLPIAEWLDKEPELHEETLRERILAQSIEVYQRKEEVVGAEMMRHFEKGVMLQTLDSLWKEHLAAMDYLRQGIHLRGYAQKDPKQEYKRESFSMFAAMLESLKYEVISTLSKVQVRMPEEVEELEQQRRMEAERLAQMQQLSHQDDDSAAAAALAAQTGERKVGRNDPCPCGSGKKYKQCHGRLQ
Sequence of Sialic acid-binding Ig-like lectin 9 (Homo sapiens) (Q9Y336 whole entry): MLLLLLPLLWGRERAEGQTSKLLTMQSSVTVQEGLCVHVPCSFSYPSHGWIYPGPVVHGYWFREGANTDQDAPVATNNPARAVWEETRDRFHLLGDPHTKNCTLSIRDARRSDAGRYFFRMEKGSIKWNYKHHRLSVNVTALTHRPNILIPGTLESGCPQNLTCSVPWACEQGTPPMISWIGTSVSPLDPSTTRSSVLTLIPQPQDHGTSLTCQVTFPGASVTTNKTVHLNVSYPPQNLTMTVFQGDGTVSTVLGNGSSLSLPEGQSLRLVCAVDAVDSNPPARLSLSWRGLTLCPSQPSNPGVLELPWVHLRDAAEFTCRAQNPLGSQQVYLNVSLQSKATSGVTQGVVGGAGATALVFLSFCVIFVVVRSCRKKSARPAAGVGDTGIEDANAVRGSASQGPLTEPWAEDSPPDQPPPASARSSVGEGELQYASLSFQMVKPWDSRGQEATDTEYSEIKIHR

`O=C(CCc1cc2n(n1)CCCN(C(=O)c1ccccn1)C2)NC1CC1`: the Percent Effect in assay [1] was -2.88%; in [2] it was 4.17%; in [3], -1.28%; in assay [4] it was 15.3%; in the assay on Trypanosoma cruzi, 4.76%; in assay [5], 21.2%. The Percent Effect was 7.89% in assay [6]; -15.2% in the assay filed under Homo sapiens; 4.21% in [7]; 5.13% in [8]; -4.34% in [9].

Take `COc1ccccc1CC1CCCN(CCC#N)C1` (stereo not given): the Percent Effect in assay [1] was -3.04%; in assay [2], 5.2%; in [3] it was -0.847%; in assay [4], 2.02%; in the assay on Trypanosoma cruzi, 3.82%; in [5] it was 4.42%. Besides, the Percent Effect was -6.39% in assay [6]; 8.44% in the assay filed under Homo sapiens; 2.86% in [7]; 11.8% in assay [8]; -9.24% in assay [9].

With `N#Cc1cccc(CS(=O)(=O)NCCC(O)c2ccccc2)c1` (stereo not given), the Percent Effect in assay [1] is 13%; in assay [2] it was 5.33%; in assay [3] it was -6.17%; in assay [4] it was 7.18%; with Trypanosoma cruzi it was 4.77%; in [5], 15.1%. Further, the Percent Effect in assay [6] was 16.2%; in the assay filed under Homo sapiens it was 3.01%; in [7] it was 4.92%; in assay [8], 16.1%; in assay [9], -6.38%.

For the molecule `CCCc1noc(CN(C)C(=O)C2COc3ccccc3C2)n1` (stereo not given), the Percent Effect is -2.56% in assay [1]; 7.79% in assay [2]; -0.0483% in assay [3]; 4.75% in assay [4]; -3.25% in the assay with Trypanosoma cruzi; -30.3% in assay [5]. Further, the Percent Effect is 14.1% in assay [6]; -15.6% in the assay listed under Homo sapiens; 5.38% in [7]; 16.1% in assay [8]; -3.26% in assay [9].

`CCc1c(C(=O)N2CCN(c3ncccn3)CC2)cnn1C(C)(C)C`: the Percent Effect in assay [1] was -1.49%; in assay [2], 21.1%; in assay [3] it was -5.24%; in assay [4], 0.163%; in the assay on Trypanosoma cruzi, 0.0934%; in assay [5], 1.44%. The Percent Effect in [6] was 13.3%; in the assay listed under Homo sapiens, 9.72%; in assay [7], 4.43%; in assay [8], 18.5%; in assay [9], -8.38%.

As for `Fc1ccc(-c2nnc(CN3CCCC3Cn3cncn3)o2)cc1` (stereo not given), the Percent Effect in assay [1] was -1.9%; in assay [2], 5.2%; in assay [3], -0.239%; in [4], 9.41%; in the assay on Trypanosoma cruzi, 6.93%; in assay [5] it was 0.712%. Moreover, the Percent Effect in assay [6] is 7.26%; in the assay listed under Homo sapiens, -14.3%; in assay [7], 4.85%; in assay [8], 19.5%; in [9], -10.5%.

As for `Fc1ccc(CCN2CCC(c3nnc(-c4cccnc4)o3)CC2)cc1`, the Percent Effect in assay [1] is -1.2%; in assay [2] it was 1.35%; in assay [3], 6.27%; in assay [4], -6.66%; with Trypanosoma cruzi it was -0.988%; in assay [5] it was -5.8%. Also, the Percent Effect in assay [6] is 18.9%; in the assay listed under Homo sapiens, 19.1%; in assay [7], 3.23%; in [8], 9.09%; in assay [9], -14%.

On to `O=c1[nH]c2c(c(=O)n1C1CCCCC1)CCC2Nc1ccccc1Cl` (stereo not given), for which the Percent Effect in assay [1] is -2.47%; in assay [2], 6.67%; in assay [3] it was -9.22%; in assay [4], -1.39%; in the assay with Trypanosoma cruzi it was 4.71%; in [5], 92.1%. The Percent Effect in [6] was 5.36%; in the assay filed under Homo sapiens it was 33.1%; in assay [7] it was -9.52%; in assay [8], -7.69%; in assay [9] it was -11.3%.

As for `OC(CN1CCN(c2ncccn2)CC1)c1cccc(F)c1` (stereo not given), the Percent Effect in assay [1] was -2.83%; in [2], 13.5%; in assay [3], -5.06%; in assay [4], 19.1%; in the assay on Trypanosoma cruzi, 4.99%; in assay [5], 16.6%. Moreover, the Percent Effect in assay [6] was 2.49%; in the assay listed under Homo sapiens, 20.5%; in assay [7] it was 6.45%; in assay [8] it was 16.1%; in [9], -5.42%.

In the case of `Clc1ccc2oc(C3CCN(Cc4cccnc4)CC3)nc2c1`, the Percent Effect in assay [1] was 0.753%; in assay [2] it was 13.5%; in assay [3], 5.18%; in assay [4], 16.9%; in the assay with Trypanosoma cruzi, 5.02%; in assay [5], -10.5%. The Percent Effect in [6] is 15.5%; in the assay listed under Homo sapiens, 32.2%; in [7], -0.529%; in assay [8], 12.2%; in assay [9], -6.96%.
